In PubChem BioAssay (NCATS):
Results filed as inconclusive are left out. Where a call stands in place of a potency, no number is given. Calls of active or inactive are those of the source. Calls come from the whole dose curve; as a rule, active = well fitted curve in the direction sought with a large enough effect; inconclusive = small, poorly fitted or top-dose-only effect, or another doubt; inactive = no such curve, though single readings can be large; an effect the other way counts as inactive or inconclusive.

Experiments:
[1] = target: Single-stranded DNA cytosine deaminase (Homo sapiens) (UniProt Q9GZX7); experiment: Validation qHTS assay for inhibitors of Activation Induced Cytidine Deaminase (AID): AID signal (AID 1347429)
Single-stranded DNA cytosine deaminase (Homo sapiens), sequence (Q9GZX7 whole entry, looked up): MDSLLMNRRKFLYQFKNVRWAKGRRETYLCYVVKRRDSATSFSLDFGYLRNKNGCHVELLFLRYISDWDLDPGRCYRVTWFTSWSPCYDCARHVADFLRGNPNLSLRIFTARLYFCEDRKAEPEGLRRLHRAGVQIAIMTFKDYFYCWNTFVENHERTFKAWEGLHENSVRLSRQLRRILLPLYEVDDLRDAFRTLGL
Summary of the method: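 Compounds (final up to 114 uM) preincubated with AID plus UDG; 250 nM DJC20/DJC23 substrate mix (4x stock) added, 4 hr at room temperature, then NaOH, 30 min. Read 1 fluorescence at 540 nm excitation, 590 nm emission.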

[2] = Primary qHTS for inhibitors of La Crosse Virus (LACV) - induced cell death in SH-SY5Y cells (AID 1508616);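 note: top concentration of the series differs between compounds; higher means more rescue of cells from virus-induced death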
Summary of the method: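 Rescue of virus-induced death was read as ATPLite luminescence after 6 days at 37C, scaled between DMSO wells with LACV and without virus. Cells were SH-SY5Y, 6000/well, infected at 0.01 MOI after compound addition.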

[3] = target: Calcium and integrin-binding protein 1 (Homo sapiens) (UniProt Q99828); experiment: Validation qHTS for Identification of Calcium Integrin Binding protein 1 (CIB1) Competitor (AID 1508618)
Calcium and integrin-binding protein 1 (Homo sapiens), sequence (Q99828 whole entry, looked up): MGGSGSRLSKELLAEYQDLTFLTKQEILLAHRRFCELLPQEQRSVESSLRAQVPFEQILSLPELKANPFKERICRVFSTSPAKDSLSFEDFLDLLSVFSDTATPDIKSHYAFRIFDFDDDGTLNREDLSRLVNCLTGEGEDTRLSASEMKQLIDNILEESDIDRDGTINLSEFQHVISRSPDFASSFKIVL
Summary of the method: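 CIB1-GST (1 uM final) in 5 mM HEPES pH 7.4, 125 mM NaCl, 5 mM CaCl2, 0.01% Tween20 was preincubated 15 min at room temperature with compound (up to 114 uM), then FITC-alphaIIb peptide (100 nM) added for 15 min; fluorescence polarization read.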

[4] = Primary qHTS for small molecule stabilizers of the endoplasmic reticulum resident proteome: Secreted ER Calcium Modulated Protein (SERCaMP) assay (AID 1508630)
Summary of the method: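 The SH-SY5Y reporter protocol was run at 3 concentrations up to 38.3 uM (primary) or 11 concentrations (follow-up): 16 h compound, 100 nM thapsigargin for 4 h, then extracellular luciferase luminescence.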

Papain (Carica papaya) = Papain (Carica papaya) (UniProt P00784); experiment: Primary qHTS assay for inhibitors of the protease papain (AID 1645873);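 note: papain turnover of Z-FR-AMC read as the AMC fluorescence gain over 10 min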; note: potency is the fitted concentration of half-maximal effect
Papain (Carica papaya), sequence (P00784 whole entry, looked up): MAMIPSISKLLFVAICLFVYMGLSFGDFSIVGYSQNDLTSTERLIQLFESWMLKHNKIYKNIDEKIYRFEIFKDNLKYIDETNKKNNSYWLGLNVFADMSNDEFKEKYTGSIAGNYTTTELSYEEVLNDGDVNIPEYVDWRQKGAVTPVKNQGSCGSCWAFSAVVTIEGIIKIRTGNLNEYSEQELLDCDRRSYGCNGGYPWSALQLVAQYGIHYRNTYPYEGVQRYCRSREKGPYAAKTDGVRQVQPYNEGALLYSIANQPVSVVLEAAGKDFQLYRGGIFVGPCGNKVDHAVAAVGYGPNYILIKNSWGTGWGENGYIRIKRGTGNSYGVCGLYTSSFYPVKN

Compound | Potency [1] | Potency [2] | Potency [3] | Potency [4] | Potency (Papain (Carica papaya))
CC[N+](CC)(CC)CC(=O)Nc1c(C)cccc1C | inactive | inactive | inactive | inactive | inactive
CC1CCN=C(N)S1 (stereo unspecified) | inactive | inactive | inactive | inactive | inactive
NC(=O)c1ccccc1 | inactive | inactive | inactive | inactive | inactive
N[C@H](C(=O)O)[C@H](O)C(=O)O | inactive | inactive | inactive | inactive | inactive
CNc1cc(NS(=O)(=O)c2ccc(N)cc2)nc(NC)n1 | inactive | inactive | inactive | inactive | inactive
CC1CNCCN1S(=O)(=O)c1cccc2cnccc12 (stereo unspecified) | inactive | inactive | inactive | inactive | inactive
COCc1nc2c([nH]1)c(=O)n(C)c(=O)n2CC(C)C | inactive | inactive | inactive | inactive | inactive
CC(C)C[C@H](NC(=O)C1OC1C(=O)O)C(=O)NCCCCN=C(N)N (stereo partly specified) | inactive | inactive | inactive | inactive | inactive
N[C@@H](Cc1ccc(O)c(I)c1)C(=O)O | inactive | inactive | inactive | inactive | inactive
Cc1cccc(C)c1OCC(N)C(C)C (stereo unspecified) | inactive | inactive | inactive | inactive | inactive
CC(C)(C)c1cc(/C=C(\C#N)C(N)=S)cc(C(C)(C)C)c1O | inactive | inactive | inactive | inactive | inactive
CC(C)(C)NCC(O)COc1cccc2[nH]c(=O)[nH]c12 (stereo unspecified) | inactive | inactive | inactive | inactive | inactive
NCC(O)(CS(=O)(=O)O)c1ccc(Cl)cc1 (stereo unspecified) | inactive | inactive | inactive | inactive | inactive
COc1cc(C(O)CO)ccc1O (stereo unspecified) | inactive | inactive | inactive | inactive | inactive
CNCCc1cnc(CCC(c2ccccc2)c2ccccc2)[nH]1 | inactive | inactive | inactive | inactive | inactive
Cc1cc2c(cc1Cl)N(C(=O)Nc1ccnc3ccccc13)CC2 | inactive | inactive | inactive | inactive | inactive
N=C(N)SCCN | inactive | inactive | inactive | inactive | inactive
O=C(O)C1=CCCNC1 | inactive | inactive | inactive | inactive | inactive
CCCCCCCCCCC(C)(C)C(=O)Nc1c(OC)cc(OC)cc1OC | inactive | inactive | inactive | inactive | inactive
Cc1nc2n(c(=O)c1CCN1CCC(c3noc4cc(F)ccc34)CC1)CCCC2O (stereo unspecified) | inactive | inactive | inactive | inactive | inactive
O=c1ccn([C@@H]2O[C@H](COP(=O)(O)OP(=O)(O)O)[C@@H](O)[C@H]2O)c(=O)[nH]1 | inactive | inactive | inactive | inactive | inactive
COc1ccccc1N1CCN(CCCNc2c(C)c(=O)n(C)c(=O)n2C)CC1 | inactive | inactive | inactive | inactive | inactive
N=S(=O)(O)Cc1noc2ccccc12 | inactive | inactive | inactive | inactive | inactive
O=c1onc2n1-c1cc(Br)ccc1OC2 | inactive | inactive | inactive | inactive | inactive
Cc1nc(N=Nc2ccc(C(=O)O)cc2)c(COP(=O)(O)O)c(C=O)c1O | inactive | inactive | inactive | inactive | inactive

Compound | Potency [1] | Potency [2] | Potency [3] | Potency [4] | Potency (Papain (Carica papaya))
O=C(O)/C=C/c1ccc(O)c(O)c1 | inactive | inactive | inactive | inactive | inactive
O=C(O)C1=CCNCC1 | inactive | inactive | inactive | inactive | inactive
O=C(O)c1ccccc1Nc1ccccc1 | inactive | inactive | inactive | inactive | inactive
OC1(c2ccc(Cl)cc2)CCN(Cc2c[nH]c3ccccc23)CC1 | inactive | inactive | inactive | inactive | inactive
CC(C)NC[C@H](O)COc1ccc(CC(N)=O)cc1 | inactive | inactive | inactive | inactive | inactive
O=[N+]([O-])c1cccc2cn[nH]c12 | inactive | inactive | inactive | inactive | inactive
Cn1c(=O)c2c(nc(/C=C/c3cccc(Cl)c3)n2C)n(C)c1=O | inactive | inactive | inactive | inactive | 3.55 µM (active)
CCCCCCCCCC(=O)NC(CN1CCOCC1)[C@H](O)c1ccccc1 (stereo partly specified) | inactive | inactive | inactive | – | inactive
CC1C(=O)N(C)C(=O)c2nc[nH]c21 (stereo unspecified) | inactive | inactive | inactive | – | inactive
C[C@H](NC(=O)/C(C#N)=C/c1ccc(O)c(O)c1)c1ccccc1 | inactive | inactive | inactive | – | inactive
CN1Cc2sccc2C(c2ccc(O)c(O)c2)C1 (stereo unspecified) | inactive | inactive | inactive | – | inactive
CNc1ncnc2c1ncn2[C@H]1C[C@H](OP(=O)(O)O)[C@@H](COP(=O)(O)O)O1 | inactive | inactive | inactive | – | inactive
CCc1ccc2c(-c3cccc(Cl)c3)nc(=O)n(CC)c2n1 | inactive | inactive | inactive | – | inactive
OC[C@H]1O[C@H](n2cnc3c(N[C@H]4CCC[C@@H]4O)ncnc32)[C@H](O)[C@@H]1O | inactive | inactive | inactive | – | inactive
CCCCC[C@H](CC(=O)NO)C(=O)N[C@H](C(=O)N1CCC[C@H]1CO)C(C)C | inactive | inactive | inactive | inactive | inactive
CCSC(=N)N | inactive | inactive | inactive | inactive | inactive
Fc1ccc(CN(C2=NCCN2)c2c(Cl)cccc2Cl)cc1 | inactive | inactive | inactive | – | inactive
N=C(N)c1ccccc1 | inactive | inactive | inactive | – | inactive
O=C(O)CCC/C=C\C[C@@H]1[C@@H](/C=C/[C@H](O)C2Cc3ccccc3C2)[C@@H](F)C[C@@H]1O | inactive | inactive | inactive | – | inactive
NCCCCN | inactive | inactive | inactive | – | inactive
COc1ccccc1N1CCN(CCN(C(=O)c2ccc(F)cc2)c2ccccn2)CC1 | inactive | inactive | inactive | – | inactive
Cn1cc(C(F)(F)F)nc1-c1ccc(OCC(O)CNCCOc2ccc(O)c(C(N)=O)c2)cc1 (stereo unspecified) | inactive | inactive | inactive | inactive | inactive
COc1cc(CC(=O)O)ccc1O | inactive | inactive | inactive | inactive | inactive
CN(CC[C@@H](Oc1ccc(C(F)(F)F)cc1)c1ccccc1)CC(=O)O | inactive | inactive | inactive | inactive | inactive
COC(=O)C(C)(N)Cc1ccc(O)cc1 (stereo unspecified) | inactive | inactive | inactive | – | inactive

Compound | Potency [1] | Potency [2] | Potency [3] | Potency [4] | Potency (Papain (Carica papaya))
O=C(O)/C=C/c1cnc[nH]1 | inactive | inactive | inactive | – | inactive
Nc1nc2[nH]c(=O)cnc2c(=O)[nH]1 | inactive | inactive | inactive | – | inactive
N[C@H](C(=O)O)[C@H](Cc1ccccc1)C(=O)O | inactive | inactive | inactive | – | inactive
O=C(O)[C@H]1NCCC[C@H]1C(=O)O | inactive | inactive | inactive | inactive | inactive
CC1CCN(CC[C@H]2CCCN2S(=O)(=O)c2cccc(O)c2)CC1 | inactive | inactive | inactive | inactive | inactive
N[C@H](C(=O)O)[C@H]1C[C@@H]1C(=O)O | inactive | inactive | inactive | inactive | inactive
NCCS(=O)O | inactive | inactive | inactive | inactive | inactive
CC(=O)O[C@H]1Cc2ccccc2N(C(N)=O)c2ccccc21 | inactive | inactive | inactive | – | inactive
NC1(C(=O)O)CC1 | inactive | inactive | inactive | – | inactive
CCC(=O)N1CCN(C(=O)c2ccccc2)CC1 | inactive | inactive | inactive | inactive | inactive
CC(=O)O[C@H]1CC2(C)[C@@H](C[C@@H](O)[C@H]3[C@@]4(C)CC[C@@H](O)[C@@H](C)[C@@H]4CC[C@@]32C)C1=C(CCC=C(C)C)C(=O)O (stereo partly specified) | inactive | inactive | inactive | – | inactive
N=C(N)c1ccc(N)cc1 | inactive | inactive | inactive | – | inactive
O=C(O)c1cc(=O)cc(C(=O)O)[nH]1 | inactive | inactive | inactive | – | inactive
N[C@@H](Cc1c[nH]c2ccccc12)C(=O)O | inactive | inactive | inactive | – | inactive
CCC1(O)CC2CN(CCc3c([nH]c4ccccc34)[C@@](C(=O)OC)(c3cc4c(cc3OC)N(C=O)C3[C@]45CCN4CC=C[C@@](CC)([C@@H](OC(C)=O)[C@]3(O)C(=O)OC)[C@H]45)C2)C1 (stereo partly specified) | inactive | inactive | inactive | inactive | inactive
C=C1C[C@@]23CC[C@H]4[C@@](C)(CCC[C@@]4(C)C(=O)O)[C@@H]2CC[C@]1(O)C3 | inactive | inactive | inactive | – | inactive
Nc1ccc(N2C(=O)c3ccccc3C2=O)c(Cl)c1 | inactive | inactive | inactive | – | inactive
Nc1ncnc2c1nc(Sc1ccc(Cl)cc1)n2[C@H]1OC2COP(=O)(O)O[C@@H]2C1O (stereo partly specified) | inactive | inactive | inactive | inactive | inactive
CC(C)(C)c1ccc(/C=C/C(=O)Nc2ccc3c(c2)OCCO3)cc1 | inactive | inactive | inactive | inactive | inactive
CCCCCC(O)CCCC(=O)O (stereo unspecified) | inactive | inactive | inactive | inactive | inactive
O=c1[nH]c2cc(Cl)ccc2c(O)c1-c1ccc(Oc2ccccc2)cc1 | inactive | inactive | inactive | – | inactive
COc1ccc2c(c1)c(CC(=O)O)c(C)n2Cc1ccc(Cl)cc1 | inactive | inactive | – | inactive | inactive
CO/N=C(\C(=O)N[C@@H]1C(=O)N2C(C(=O)O)=C(CSc3nc(=O)c(O)nn3C)CSC12)c1csc(N)n1 (stereo partly specified) | inactive | inactive | – | inactive | –
C=CCNc1ncnc2ccc(Br)cc12 | inactive | inactive | inactive | – | inactive
